Test results taken from PubChem BioAssay (NCI).
The panel holds about 79,000 compounds, 15% with a hit somewhere; the sample as a whole holds those more often. Cut-off read from the data, not from the text of the source: active = growth inhibition above about 70%; inactive = the rest.

Columns and labels:
[1] = NCI Yeast Anticancer Drug Screen. Data for the rad50 strain (AID 155);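 note: 0% = growth of vehicle-only cultures of the same strain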; settings: S. cerevisiae rad50 strain growth inhibition; at 50.0 µM; hits give high values
How it was run: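 Inhibition values express reduced yeast growth in compound-treated cultures relative to vehicle-treated controls.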

[2] = NCI Yeast Anticancer Drug Screen. Data for the mec2-1 strain (AID 157); settings: S. cerevisiae mec2-1 strain, at 50.0 µM, hits give high values
How it was run: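 Using mec2-1 yeast: add compound, measure growth, express inhibition versus vehicle-treated cultures.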

[3] = NCI Yeast Anticancer Drug Screen. Data for the sgs1 mgt1 strain (AID 161);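 note: 0% = growth of cultures given vehicle only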; settings: S. cerevisiae sgs1 mgt1 strain, at 50.0 µM, hits give high values
How it was run: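 Compounds are added to genetically altered yeast, and growth is compared with cultures given vehicle alone to give percent inhibition.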

[4] = NCI Yeast Anticancer Drug Screen. Data for the cln2 rad14 strain (AID 165);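 note: 0% = growth equal to vehicle treated cultures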; settings: S. cerevisiae cln2 rad14 strain, at 50.0 µM, hits give high values
How it was run: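 Yeast strain cln2 rad14, bearing defects in cell cycle control and DNA repair, serves as the test system; values reflect growth inhibition compared with vehicle.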

[5] = NCI Yeast Anticancer Drug Screen. Data for the bub3 strain (AID 167); settings: S. cerevisiae bub3 mutant strain, at 50.0 µM, hits give high values
How it was run: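 Steps: expose the mutant yeast strain to compound; grow alongside vehicle-treated cultures; measure growth; express inhibition against the vehicle cultures.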

[6] = NCI Yeast Anticancer Drug Screen. Data for the mlh1 rad18 strain (AID 175); settings: S. cerevisiae mlh1 rad18 strain growth inhibition; at 50.0 µM; hits give high values
How it was run: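 Steps: expose repair-defective yeast to compound; measure growth; express inhibition against vehicle-treated controls.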

Measured: growth inhibition

CC1(CO)CCCC2(C)C3=CC(=O)CCC3CCC12 (stereo not given)
inactive: [1] -6.7% | [2] -1.9% | [3] -12.8% | [4] -0.35% | [5] -8.95% | [6] -3.15%

CC1(Cn2ccc(=O)[nH]c2=O)CC(C2(C)OCCO2)C(=O)O1 (stereo not given)
inactive: [1] -16.6% | [2] -22.3% | [3] -33.1% | [4] -30.7% | [5] -19% | [6] -14.4%

CC(=O)Nc1cc(C)cc(Br)c1
inactive: [1] -6.85% | [2] -4.1% | [3] -10.1% | [4] 9.05% | [5] 1.5% | [6] -9.55%

[N-]=[N+]=Nc1ccc2[nH]c3ccccc3c(=O)c2c1
inactive: [1] 17.9% | [2] -1.05% | [3] 16.9% | [4] -23.4% | [5] -16.9% | [6] 36.7%

CC/C(=C(\CC)c1ccc(OC2C=CCCC2)cc1)c1ccc(OC2C=CCCC2)cc1 (stereo not given)
inactive: [1] 28.3% | [2] -4.7% | [3] 7% | [4] -2.55% | [5] -13.8% | [6] -0.1%

Nc1nc(N)[n+]([O-])c(N)c1NCO
inactive: [1] -4.85% | [2] 2.9% | [3] -40% | [4] -50.8% | [5] -14% | [6] -25.3%

Cc1cc(C(=O)C[n+]2ccccc2)c(CN2C(=O)c3ccccc3C2=O)c(=O)n1C
inactive: [1] 14.8% | [2] -14.3% | [3] -3.9% | [4] -19.1% | [5] 6.3% | [6] 6.55%

c1ccc(-c2cc(-c3ccccc3)nc(-c3ccncc3)c2)cc1
inactive: [1] -16.1% | [2] -35.3% | [3] 2.9% | [4] 13.8% | [5] 1.55% | [6] -63.7%

O=S(=O)(O)C(Cc1nc2ccccc2[nH]1)S(=O)(=O)OCCC1S(=O)(=O)OCCOS1(=O)=O (stereo not given)
inactive: [1] 0% | [2] -0.4% | [3] 29.5% | [4] -18.9% | [5] 13.1% | [6] -24.9%

COc1ccc(-c2c(C#N)c(S)n(C3OC(COC(C)=O)C(OC(C)=O)C(OC(C)=O)C3OC(C)=O)c(=O)c2C#N)cc1 (stereo not given)
inactive: [1] -18.1% | [2] -12.2% | [3] -6.3% | [4] -16.3% | [5] 16.4% | [6] 14%

COc1ccc(CC#N)c(OCc2ccccc2)c1
inactive: [1] 2.35% | [2] 8.3% | [3] -10.2% | [4] 3.55% | [5] 1.8% | [6] -17.5%

CCCCCCCCCCCCCCCCc1c(C(=O)OC)[nH]c(=S)[nH]c1=O
inactive: [1] -49% | [2] -18.2% | [3] -21.9% | [4] -2.8% | [5] -29.1% | [6] -11.3%

CC/C(=N\N=C(/CC)c1cccs1)c1cccs1
inactive: [1] 25.5% | [2] -6.4% | [3] -10.7% | [4] 3.35% | [5] 13.1% | [6] -3.75%

O=C(Nc1nc2ccc([N+](=O)[O-])cc2s1)C(=O)C(C(=O)c1ccccc1F)C1OC(=O)c2ccccc21 (stereo not given)
inactive: [1] 29.8% | [2] 39.6% | [3] 59.5% | [4] 25.6% | [5] 38.5% | [6] 27.8%

c1cc(-c2nnc(-c3ccncc3)s2)ccn1
inactive: [1] 6.2% | [2] -1.35% | [3] -9.25% | [4] 32.5% | [5] 14.5% | [6] -8.15%

O=C(O)c1ccc([N+](=O)[O-])cc1N(c1ccccc1)c1ccccc1
inactive: [1] 27.6% | [2] 29.9% | [3] 40.1% | [4] 22.2% | [5] 29.3% | [6] 54%

Cc1nc(-c2ccccc2)ncc1C(O)CN1CCCCC1 (stereo not given)
inactive: [1] -21.7% | [2] 25.6% | [3] 18.1% | [4] -43.2% | [5] 20.5% | [6] 2.25%

CCCCCCC(C)CC(=O)O (stereo not given)
inactive: [1] -4.7% | [2] -3.85% | [3] 0% | [4] -59% | [5] -7.2% | [6] -21%

COc1ccc2c(C)[n+]3ccc4cc(OC)c(OC)cc4c3cc2c1 (tested in a mixture with another compound)
inactive: [1] 21.5% | [2] 12.4% | [3] 22.9% | [4] -6.7% | [5] 22.5% | [6] 32.8%

O=c1/c(=c2\c(=O)c3cccc4cccc2c43)c2cccc3cccc1c32
inactive: [1] -10.2% | [2] 24.9% | [3] -0.4% | [4] -34% | [5] -9.05% | [6] -18.1%
